# Compound activity deposited in PubChem by National Center for Advancing Translational Sciences (NCATS).
# An excerpt weighted towards active compounds, which were near 4% of everything screened.
# GBA activity = modulators of human glucocerebrosidase | P04062 | purified enzyme, resorufin glucoside fluorescence (screen aimed at inhibitors), 20 min | Potency, µM | AID 360 | actives 1.1% (n = 48,000); in the data active = potency below about 15 µM; inconclusive = mostly about 16 µM to 33 µM;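 note: the screen sought inhibitors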
# Target sequence (P04062 whole entry, looked up): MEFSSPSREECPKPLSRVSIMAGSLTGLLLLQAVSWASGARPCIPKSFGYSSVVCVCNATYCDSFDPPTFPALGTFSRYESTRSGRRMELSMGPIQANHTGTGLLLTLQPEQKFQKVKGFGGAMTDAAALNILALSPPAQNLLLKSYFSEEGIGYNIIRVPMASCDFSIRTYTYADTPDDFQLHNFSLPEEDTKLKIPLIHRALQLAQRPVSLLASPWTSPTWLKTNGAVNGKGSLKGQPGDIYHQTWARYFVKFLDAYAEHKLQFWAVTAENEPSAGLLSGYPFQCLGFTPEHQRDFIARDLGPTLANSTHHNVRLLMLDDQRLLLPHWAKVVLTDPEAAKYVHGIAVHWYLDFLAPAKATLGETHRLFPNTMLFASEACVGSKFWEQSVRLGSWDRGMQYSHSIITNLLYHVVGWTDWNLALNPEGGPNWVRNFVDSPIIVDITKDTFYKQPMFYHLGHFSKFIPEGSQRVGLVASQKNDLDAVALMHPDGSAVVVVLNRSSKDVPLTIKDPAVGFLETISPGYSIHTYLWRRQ
#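 Wild-type enzyme at 0.2 nM final in 50mM citric acid/KH2PO4, 10mM sodium taurocholate, 0.01% tween-20, pH 5.9, with resorufin beta-D-glucopyranoside at 30 uM final. Compounds titrated, 20 min at RT, red fluorescence read; AC50 from titration.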
# HEK293 cAMP ctrl = raises cAMP in parental HEK293 cells, TSHR agonist counter-screen; actives 2.5% (n = 73,000); parental HEK293 CNG cAMP sensor, membrane potential fluorescence; AID 938; Potency, µM (doses to about 57.1 µM), for the others: top-dose activation, hits mostly activators; active = well fitted activation curve with a large enough effect; inconclusive = small, poorly fitted or top-dose-only effect; inactive = no such curve, though single readings can be large or run the other way; note: % of control where 0% means no effect; nearly all actives have a fitted effect of over 55% in size
#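 Parental HEK 293 cells stably expressing a modified CNG channel (no TSHR) report cAMP rise as membrane depolarization. Membrane potential dye with 100 uM RO 20-1724 was loaded for 60 min at room temperature, then compound added for 30 min; fluorescence read at 590 nm.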
# TSHR ag = agonists of human thyroid stimulating hormone receptor; actives 0.48% (n = 73,000); HEK293-CNG-TSHR cells (CNG channel as cAMP sensor), membrane potential dye, cAMP; Potency, µM (highest dose often 57.1 µM), without a hit: at the highest dose activation, most hits filed as activators; active = well fitted activation curve with a large enough effect in the main read-out, with a control signal flat, not every such curve was filed as active; inconclusive = small, poorly fitted or top-dose-only effect, or a change in a side signal; inactive = no such curve, though single readings can be large or run the other way; % of control where 0% means no effect;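 note: the control signal comes from parental cells without the receptor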
#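 HEK 293 cells stably expressing TSHR and a modified CNG channel, with CNG-only parental cells as counterscreen, were preloaded 60 min at room temperature with membrane potential dye containing 100 uM RO 20-1724. Compound exposure was 30 min, and depolarization was read as fluorescence at 590 nm.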
# PK Bst = modulators of Bacillus stearothermophilus pyruvate kinase; purified pyruvate kinase, luminescence ATP production; ribose 5-phosphate activator present at AC10; Potency, µM; actives 1.2% (n = 51,000); in the data active = potency below about 11 µM; inconclusive = mostly about 12 µM to 25 µM;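 the screen sought inhibitors and activators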;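 note: scaled between full activation by ribose 5 phosphate and full inhibition by luteolin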
# The depositor's hits bear a star; i = inactive; ? = inconclusive; . = no result shown; [ ] = another dose, or the depositor's remark. Potency is the fitted concentration of half-maximal effect.
SMILES,GBA activity,HEK293 cAMP ctrl,TSHR ag,PK Bst
O=C(c1ccco1)N1CCC[C@@]2(CCN(Cc3ccccc3)C2)C1,.,17.9%,6.7%,.
c1ccc2cc(NCNc3ccc4ccccc4c3)ccc2c1,.,10.0%[11.4 µM],-1.4%[11.4 µM],.
O=S(=O)(c1ccccc1)N1CCC2(CCCN(c3cccc(-c4ccccc4)c3)C2)CC1,.,13.5%,2.4%,.
COC(=O)c1cc2sccc2n1CC(=O)Nc1cccc(SC)c1,.,25.1µM*,?,>57
Fc1ccccc1-c1nc(-c2ccccc2)no1,?,5.6%,4.0%,5.75*
O=C(COc1ccc(S(=O)(=O)NC2CCCCC2)cc1Cl)NCc1cccnc1,?,-3.7%,4.8%,>57
O=C(CSc1nnc(Cn2nnc3ccccc32)o1)N(Cc1ccc(F)cc1)c1ccccc1,i,15.8µM*,?,>57
O=P(O)(O)O[C@@H]1O[C@H](CO)[C@@H](O)[C@H](O)[C@@H]1O,.,-8.3%[11.4 µM],-2.6%[11.4 µM],.
COC(=O)[C@@]1(Cc2ccccc2)[C@H]2c3cc(C(=O)N4CCCC4)n(Cc4ccc(S(C)(=O)=O)cc4)c3C[C@H]2CN1C(=O)c1ccccc1,.,7.94µM*,?,.
CCN(CC)S(=O)(=O)c1ccc2c(c1)c(=O)c(C(=O)NCCN(C)CCc1ccccc1)cn2C,5.58*,?,?,>57
CCOc1ccccc1NC(=O)CSc1nc2c(c(=O)n1C)SC(C)C2 (stereo unspecified),.,31.6µM*,?,.
CC1CCN(CC(=O)Nc2sc3c(c2C#N)CCC3)CC1,>76.9,7.94µM*,?,>57
CCNc1ncc2nc(-c3ccccc3)c(=O)n(Cc3cccc(OC)c3)c2n1,.,15.8%,.,.
Cc1nc2ccccc2n1-c1nc(-c2ccco2)cc(C(F)(F)F)n1,>76.9,3.16µM*,?,>57
Cc1cc(N2CCCCC2)nc(SCC(=O)c2ccccc2)n1,>76.9,?,?,>57
COc1ccc2nc(SCC(=O)N(C)C3CCCCC3)c(C#N)cc2c1,?,25.1µM*,?,>57
NC(=O)c1cc(-c2ccccc2)nc(N2CCOCC2)n1,>76.9,-4.7%,3.4%[11.4 µM],4*
O=C(CN1C(=O)c2ccccc2C1=O)[C@@H](O)CN1C(=O)c2ccccc2C1=O,.,-7.1%[11.4 µM],3.6%[11.4 µM],.
CCOc1ccc2nc(N3CCOCC3)nc(C)c2c1,.,11.8%,1.7%,i
CCn1c(SCC(=O)Nc2ccccc2N2CCCCC2)nc2c1c(=O)n(C)c(=O)n2C,>76.9,15.8µM*,?,>57
CN(C)S(=O)(=O)N1CCN(S(=O)(=O)c2ccc(F)cc2)CC1,>76.9,6.4%,3.9%,>57
CCOC(=O)c1c(C2CCN(C(=O)OCC)CC2)nc2ccccn12,.,0.316µM*,?,.
O=C(COc1ccccc1)Nc1cccc(-c2nnc(-c3ccccc3)o2)c1,>76.9,25.1µM*,?,>57
CCOc1ccc(NC(=O)c2ccccc2O)cc1,>76.9,-3.8%,7.7%,2.51*
COC(=O)[C@@]1(Cc2ccc(F)cc2)[C@H]2c3cc(C(=O)N(C)C)n(Cc4ccc(OC)c(OC)c4)c3C[C@H]2CN1C(=O)c1ccccc1,.,15.8µM*,?,.
SMILES,GBA activity,HEK293 cAMP ctrl,TSHR ag,PK Bst
COC(=O)c1ccc(COc2ccc3c(C)c(C)c(=O)oc3c2)o1,.,3.98µM*,?,.
Clc1ccccc1C(Nc1ncccn1)Nc1ncccn1,.,-1.2%[11.4 µM],-0.9%[11.4 µM],.
O=c1c[n+](CC[n+]2cc(=O)o[nH]2)[nH]o1,.,-4.3%[11.4 µM],0.2%[11.4 µM],.
C[N+](C)(C)c1ncnc2c1ncn2[C@@H]1C[C@H](O)[C@@H](CO)O1,.,6.1%[11.4 µM],4.7%[11.4 µM],.
COC(=O)[C@@]1(Cc2ccc(F)cc2)[C@H]2c3cc(C(=O)N4CCCC4)n(CCc4c[nH]c5ccc(OC)cc45)c3C[C@H]2CN1C(=O)c1ccccc1,.,25.9%,0.9%,.
Nc1nc(SCC(=O)O)[nH]c(=O)c1N,.,6.4%[11.4 µM],-4.2%[11.4 µM],.
COC(=O)N1CCC[C@@]2(CCN(C(c3ccccc3)c3ccccc3)C2)C1,.,7.94µM*,?,.
CC(C)=CC1C(C(=O)Nc2ccc(Br)cn2)C1(C)C (stereo unspecified),.,25.1µM*,?,.
O=c1nc2n(c3c1oc1ccccc13)Cc1ccccc1-2,?,-4.2%,3.2%,i
Cc1ccc(S(=O)(=O)n2c3ccccc3c3nnc(C(=O)c4ccccc4)nc32)cc1,.,-10.4%[11.4 µM],-16.4%[11.4 µM],.
Cc1cc(-c2ccc(N=Nc3cc(S(=O)(=O)O)c4ccccc4c3N)c(C)c2)ccc1N=Nc1cc(S(=O)(=O)O)c2ccccc2c1N,.,-37.3%,?,.
C[N+](C)(C)[C@@H](C1=CCCC1=O)c1ccccc1,.,-1.8%[11.4 µM],2.1%[11.4 µM],.
O=C(Nc1cccc2cccnc12)c1cccnc1,>76.9,23.8%,-1.9%,9.75*
COc1ccc(-c2nnc(SCC(=O)N3CCc4ccccc4C3)o2)cc1,>76.9,25.1µM*,?,?
CCN(C(=O)c1ccc(C(C)(C)C)cc1)c1nnc(Cn2nnc3ccccc32)s1,.,25.1µM*,?,>57
Oc1ccccc1C1Nc2cccc3cccc(c23)N1,>76.9,-24.5%,-34.6%,3.6*
COc1ccc(-n2nc3cc(C)c(N)c(Br)c3n2)cc1,?,-4.4%,-11.1%,3.42*
O=C(c1nn(Cc2ccccc2)c(=O)c2ccccc12)N1CCN(c2ccccn2)CC1,.,3.98µM*,?,>57
CC1=C(C(=O)N(C)Cc2ccccc2)C2(CCC(C)CC2)OC1=O (stereo unspecified),.,6.31µM*,?,.
COC(=O)C1=C(C)NC2=C(C(=O)CCC2)C1c1cccs1 (stereo unspecified),>76.9,1.2%,9.4%,>57
COc1cc2ccc(=O)oc2c(O)c1OCC=C(C)C,.,4.7%,0.0%,>57
CCCC[C@@H]1C[C@H]1C(NC(=O)c1ccccc1)c1ccc(-c2ccccc2)cc1 (stereo partly specified),.,20.9%,10.8%,.
CCCC[C@@H]1C[C@H]1C(NC(=O)c1cccnc1)c1ccc(Cl)cc1 (stereo partly specified),.,25.1µM*,?,.
CCOc1ccc(Nc2cc(C)nc(N3CCOCC3)n2)cc1,3.43*,5.0%,3.5%,1.45*
Cc1ccc(-c2noc(C3CCCN(C(=O)c4c(F)cccc4F)C3)n2)cc1 (stereo unspecified),>76.9,7.94µM*,?,>57
SMILES,GBA activity,HEK293 cAMP ctrl,TSHR ag,PK Bst
CCOc1ccc(N2Cc3ncccc3C2=O)cc1,>76.9,1.5%,-5.1%,10.7*
CC(=Nc1cccc(O)c1)c1sc2ccccc2c1O,.,.,.,8.21*
OCc1ccccc1OCCOc1ccc(Cl)c2cccnc12,>76.9,6.4%,4.7%,3.47*
COC(=O)c1cc2sccc2n1CC(=O)Nc1ccc(OC)c(OC)c1OC,i,2.2%,3.4%[11.4 µM],>57
Cc1cc2ccc(OC(=O)c3ccc(N=C(N)N)cc3)cc2oc1=O,.,-6.3%[11.4 µM],-0.7%[11.4 µM],.
CNCCCCCCCCSc1nc(C(C)C)ccc1C(=O)c1cccs1,.,1.1%,22.6%,.
Cc1cc(C(=O)CSc2nnnn2-c2ccc(O)cc2)c(C)n1Cc1ccc2c(c1)OCO2,>76.9,?,?,>57
Cc1ccn2cc(C(=O)Nc3ccccc3N3CCOCC3)nc2c1,>76.9,24.6%,0.4%,.
